Reference: ChEMBL document CHEMBL4513216, “Probing the Open Global Health Chemical Diversity Library for Multistage-Active Starting Points for Next-Generation Antimalarials” (ACS Infect Dis, 2020)
Screen size: about 68,000 compounds; about 2,700 (4%) showed an effect of 50% or more. The list comes from a sample in which strong results are over-represented; it also holds similar structures and randomly drawn compounds.

Each compound was assayed on Plasmodium berghei (assay: Screen against P. berghei liver stage (PbLuc), transformed with Luciferase, at 2uM). Conditions: tested at 2 uM.
Assay type: functional, HepG2

Compared with Cc1cnn(CC2CCCN2C(=O)c2sccc2C#N)c1 (stereo not drawn), CN1CCCC1CCNC(=O)c1ccccc1-n1cc(CN)cn1 (stereo not drawn) is lower in INHIBITION: 16.25% for the first, -10.49% for the second.

First: CC(C)(C)CC(=O)NCC(=O)NCC(O)c1ccc2ccccc2c1 (stereo not drawn)
Second: CCc1cccc(NC(=O)CCC(=O)N(C)Cc2nc(C)c[nH]2)c1
The INHIBITION of the first is higher: -29.53% for the first, -53.55% for the second.

First: CCc1n[nH]c(C2CN(C(=O)c3ccc(Cl)cn3)CCO2)n1 (stereo not drawn)
Second: CCOc1cccc(NC(=O)c2cnc(C)cn2)n1
The INHIBITION of the first is lower: 22.69% for the first, 29.97% for the second.

Going from CC(C)n1nc(Cn2cccn2)c2c1CN(CC1CCOC1)C2 (stereo not drawn) to CCn1nc(C)c2nc(C(C)C)nc(NCCCn3cccn3)c21, the INHIBITION falls from 20.2% to -25.67%.

First: COCC(O)CN1CCC(NC(=O)c2ccccc2Cl)CC1 (stereo not drawn)
Second: COCC(O)CN1CCC(NC(=O)c2cscc2C)CC1 (stereo not drawn)
The INHIBITION of the first is lower: -41.8% for the first, 50.93% for the second.

Going from COCCC(=O)N1CCC(NC(=O)c2cscc2C)CC1 to Cc1c(NC(=O)NC2CCCC2)cccc1C(=O)N1CCSCC1, the INHIBITION falls from 16.72% to -12.09%.

First: CCc1nnsc1C(=O)N(C)Cc1nnc2n1CCC2
Second: CN(Cc1ccc(F)cc1)C(=O)NCc1nnc2n1CCCCC2
The INHIBITION of the first is higher: -8.74% for the first, -43.41% for the second.

Compared with Cc1cnc(N2CCC3(CC(=O)N(Cc4csc(C)n4)C3)C2)nc1 (stereo not drawn), CCc1cnc(N2C[C@@H]3C[C@H](C(=O)NC)[C@H](C2)O3)nc1 is lower in INHIBITION: 25.43% for the first, 18.91% for the second.

First: CCCc1cc(N(CCOC)CC(F)F)n2ncnc2n1
Second: COCCN(CC(F)F)c1cc(COC)nc2ncnn12
The INHIBITION of the first is lower: 55.18% for the first, 69.52% for the second.

Going from COCCN(CC(F)F)c1cc(C(F)(F)F)nc2ncnn12 to CCCN(CC(F)F)c1cc(COC)nc2ncnn12, the INHIBITION falls from 25.81% to -6.73%.

Going from CCN(CC)CCN(CC(C)C)c1cc(C(F)(F)F)nc2ncnn12 to COCc1cc(N(CC(F)F)C2CC2)n2ncnc2n1, the INHIBITION rises from -13.12% to 3.59%.

First: Cc1cc(C)c(CNC(=O)NCc2cc(F)cc(F)c2)c(=O)[nH]1
Second: COc1nc2ccn(CCNc3cc(C)ccn3)c(=O)c2cc1C#N
The INHIBITION of the first is lower: 23.42% for the first, 55.39% for the second.

Compared with Cn1ncc(C(=O)OCC2CC(=O)N(c3ccccc3)C2)c1C(F)F (stereo not drawn), NS(=O)(=O)c1cnn(CCC(=O)N(Cc2ccccc2)C2CC2)c1 is lower in INHIBITION: 26.62% for the first, -102.2% for the second.

Going from CC(C)NC(=O)C1CN(C(=O)Nc2cccc(F)c2)CC12CCOCC2 (stereo not drawn) to Cc1c(NC(=O)NC2CCOCC2)cccc1C(=O)N1CCCC1, the INHIBITION rises from 9.53% to 48.39%.

Compared with O=C1CCCN1CCN1CCC(c2ccn[nH]2)CC1, O=C1COC2(CCN(Cc3nccs3)CC2)CN1CC1CC1 is lower in INHIBITION: 33.26% for the first, 7.86% for the second.

Compared with CCc1c(C)nc(N)nc1NCCSCc1[nH]cnc1C, Cc1noc(C)c1CCC(=O)N1CCn2cccc2C1C (stereo not drawn) is lower in INHIBITION: 29.98% for the first, -39.01% for the second.

First: CN(Cc1nnc(C2CC2)o1)C1CCCN(c2cccnn2)C1 (stereo not drawn)
Second: CN(Cc1nnc(-c2ccco2)o1)C1CCCN(c2cccnn2)C1 (stereo not drawn)
The INHIBITION of the first is lower: -15.05% for the first, 53.03% for the second.

Going from Cc1nc(C)n(CC2CCCN(Cc3nnc(-c4ccco4)o3)C2)n1 (stereo not drawn) to Cc1ccccc1CCC1CCCN(Cc2nnc(-c3ccco3)o2)C1 (stereo not drawn), the INHIBITION rises from 22.51% to 55.7%.

Compared with CN(Cc1nc(-c2ccco2)no1)C1CCCN(c2cccnn2)C1 (stereo not drawn), Cc1nc(CN(C)C2CCCN(c3cccnn3)C2)oc1C (stereo not drawn) is lower in INHIBITION: 22.1% for the first, -6.71% for the second.

Going from c1coc(-c2nnc(CN3CCCC(CN4CCCCCC4)C3)o2)c1 (stereo not drawn) to N#Cc1cccc(S(=O)(=O)N2CCCCC2CCN2CCCC2)c1 (stereo not drawn), the INHIBITION rises from -22.43% to -8.84%.

Compared with CN(Cc1ncc(-c2ccccc2)o1)C1CCCN(c2cccnn2)C1 (stereo not drawn), CN(Cc1ncc(C(C)(C)C)o1)C1CCCN(c2cccnn2)C1 (stereo not drawn) is higher in INHIBITION: -4.81% for the first, 51.21% for the second.

Going from CC(CN(C)C)Nc1nc(O)cc(Cc2ccccc2F)n1 (stereo not drawn) to CC(C)c1ccc(CS(=O)(=O)Cc2nc(N)nc(N(C)C)n2)cc1, the INHIBITION rises from 21% to 64.9%.

Going from COCCOc1cccc(C(=O)N2CCCCC2c2nccs2)c1 (stereo not drawn) to CC(=O)NCCC1CCCCN1S(=O)(=O)c1cccc(C#N)c1 (stereo not drawn), the INHIBITION falls from 4.41% to -7.53%.

Compared with CN(Cc1cccnc1)C1CCCN(Cc2noc(C3CC3)n2)C1 (stereo not drawn), CC(C)(C)c1nc(CN2CCCC2c2nnc3ccccn23)no1 (stereo not drawn) is lower in INHIBITION: 42.12% for the first, -12.01% for the second.

First: Cc1ccc(CS(=O)(=O)Cc2nc(N)nc(N(C)C)n2)cc1
Second: CC(C)c1ccc(S(=O)(=O)Cc2nc(N)nc(N(C)C)n2)cc1
The INHIBITION of the first is lower: -44.8% for the first, -25.72% for the second.

First: O=c1n(CC2CC2)nc(C2CCNCC2)n1Cc1ccccc1
Second: CCCn1nc(C2CCNCC2)n(Cc2ccccc2)c1=O
The INHIBITION of the first is higher: 51.19% for the first, 26.92% for the second.

Going from CCOCCn1nc(C2CCNCC2)n(Cc2ccccc2)c1=O to Cc1cccc(CN2CCn3cc(CNC(=O)CC4CC4)nc3C2)n1, the INHIBITION falls from 49.95% to 17.24%.

First: O=C(Nc1ccccc1C(=O)N1CCCC1)NC1CCOCC1
Second: CC(C)C(=O)NC1CC2(CCN(CC(=O)N(C)C)CC2)c2ccccc21 (stereo not drawn)
The INHIBITION of the first is higher: 70.83% for the first, -0.91% for the second.

First: CCC(=O)Nc1cccc(OCC(=O)N(C)Cc2ccon2)c1
Second: CCC(=O)Nc1cccc(OCC(=O)N(C)Cc2nc(C)c[nH]2)c1
The INHIBITION of the first is lower: 19.91% for the first, 53.13% for the second.

Compared with N#Cc1cccc(S(=O)(=O)N2CCCCC2C(N)=O)c1 (stereo not drawn), Cc1ccc(-c2cn(C3CCN(C(=O)[C@H]4CCCO4)CC3)nn2)cc1 is higher in INHIBITION: 70.24% for the first, 74.44% for the second.

Going from CC(C)=CCS(=O)(=O)Cc1nc(C(C)C)no1 to COc1nc2ccn(CCc3scnc3C)c(=O)c2cc1C#N, the INHIBITION falls from 34.69% to 0.31%.

Compared with O=C(C1CCCO1)N1CCC(n2cc(-c3ccsc3)nn2)CC1 (stereo not drawn), O=C(C1CCCO1)N1CCC(n2cc(-c3ccc(F)cc3)nn2)CC1 (stereo not drawn) is higher in INHIBITION: 7.67% for the first, 31.51% for the second.

Compared with O=C(NCCN1CCOCC1)c1ccc(-n2ccc3ccccc32)s1, O=C(NCCCN1CCOCC1)c1ccc(-n2ccc3ccccc32)s1 is lower in INHIBITION: 52.4% for the first, 28.31% for the second.

Compared with O=C(NCCCN1CCCCC1)c1ccc(-n2ccc3ccccc32)s1, COc1nc2ccn(CCc3cnccn3)c(=O)c2cc1C#N is lower in INHIBITION: 13.64% for the first, -32.52% for the second.
